Of roughly 7,900 targets only a part is listed; those with a hit were picked by preference. About 0.6% of all pairs of compound and target were hits.
Columns and labels:
Assay in all cases: log2 fold change, soluble protein after heating vs DMSO (PISA); higher = thermal stabilisation; K562 cells, 10 uM, 30 min; active = over 0.2 and 3.5 SD of the protein, either way, in both replicates (recomputed)
[1] = compound: NC(=O)Nc1cc(-c2cccc(F)c2)sc1C(=O)N[C@H]1CCCNC1
In short: (§1)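 Values are thermal stability changes relative to control samples and are taken from duplicates. They are stated as log2 fold changes. Before quantification by TMTpro 16plex LC-MS/MS with equalised channel sums, K562 cells at 2×10^6 cells/mL were treated with 10 μM compound for 30 min, heated in aliquots for 3 min across 48°C-58°C, pooled, extracted in PBS with 0.5% NP-40 at 4°C, and centrifuged at 21,000xg for 90 min to give the soluble supernatant.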

[2] = compound: NC(=O)c1cnc(N[C@@H]2CCCC[C@@H]2N)nc1Nc1cccc(-n2nccn2)c1
In short: as §1

[3] = compound: NC1(c2ccc(-c3nc4ccn5c(=O)[nH]nc5c4cc3-c3ccccc3)cc2)CCC1
In short: as §1

[4] = compound: NCC(=O)Nc1ccc(-n2nc(C(F)(F)F)cc2-c2ccc3c(ccc4ccccc43)c2)cc1
In short: as §1

[5] = compound: Nc1ccccc1NC(=O)c1ccc(CNC(=O)OCc2cccnc2)cc1 [entinostat]
In short: as §1

[6] = compound: O=C(CCCCCCC(=O)Nc1ccccc1)NO [vorinostat]
In short: as §1

[7] = compound: O=C(CCCCCCNC(=O)c1cnc(N(c2ccccc2)c2ccccc2Cl)nc1)NO [citarinostat]
In short: as §1

[8] = compound: O=C(O)c1ccc2c(c1)nc(Nc1cccc(Cl)c1)c1ccncc12 [silmitasertib]
In short: as §1

[9] = compound: O=C1NC(=O)C(c2cnc3ccccn23)=C1c1cn2c3c(cc(F)cc13)CN(C(=O)N1CCCCC1)CC2
In short: as §1

[10] = compound: c1cc(OCCN2CCCCC2)cc(-c2n[nH]c3ccc(-c4nnc[nH]4)cc23)c1
In short: as §1

[11] = compound: c1cn2cc(-c3ccc4cn[nH]c4c3)nc(Nc3ccc(N4CCOCC4)cc3)c2n1 [entospletinib]
In short: as §1

Measured: log2 fold change

SGPL1 (UniProt O95470)
inactive: [1] -0.01 | [2] 0.004 | [3] -0.005 | [4] 0.144 | [5] 0 | [6] -0.014 | [7] 0.009 | [8] -0.034 | [9] 0.064 | [10] -0.134 | [11] -0.017

SIRT2 (UniProt Q8IXJ6)
Sequence of UniProt Q8IXJ6 (Q8IXJ6 whole entry, looked up): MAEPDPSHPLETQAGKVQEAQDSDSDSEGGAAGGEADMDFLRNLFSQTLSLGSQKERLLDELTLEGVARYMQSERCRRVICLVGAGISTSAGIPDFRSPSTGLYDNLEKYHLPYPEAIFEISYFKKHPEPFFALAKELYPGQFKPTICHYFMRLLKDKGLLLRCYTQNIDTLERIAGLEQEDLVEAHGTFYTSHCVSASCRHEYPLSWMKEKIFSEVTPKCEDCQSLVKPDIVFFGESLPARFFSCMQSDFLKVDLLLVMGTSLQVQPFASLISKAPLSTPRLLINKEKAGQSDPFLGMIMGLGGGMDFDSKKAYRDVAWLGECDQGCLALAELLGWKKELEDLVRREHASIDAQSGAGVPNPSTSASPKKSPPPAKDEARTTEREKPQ
inactive: [1] -0.048 | [2] 0.023 | [3] -0.07 | [4] -0.066 | [5] -0.02 | [6] -0.039 | [7] -0.022 | [8] -0.035 | [9] -0.035 | [10] 0.033 | [11] -0.047

RPS15 (UniProt P62841)
inactive: [1] 0.005 | [2] -0.13 | [3] 0.135 | [4] 0 | [5] -0.068 | [6] 0 | [7] -0.034 | [8] 0.02 | [9] 0.036 | [10] -0.144 | [11] 0.186

RAF1 isoform 2 (UniProt P04049)
inactive: [1] -0.208 | [2] -0.012 | [3] 0.086 | [4] -0.017 | [5] -0.033 | [6] 0.069 | [7] -0.037 | [8] -0.033 | [9] -0.13 | [10] -0.133 | [11] -0.007

RNF14 (UniProt Q9UBS8)
inactive: [1] -0.016 | [2] -0.054 | [3] -0.157 | [4] 0.008 | [5] 0.037 | [6] 0.021 | [7] -0.006 | [8] 0.003 | [9] -0.127 | [10] -0.007 | [11] 0.035

RTF2 (UniProt Q9BY42)
Sequence of UniProt Q9BY42 (Q9BY42 whole entry, looked up): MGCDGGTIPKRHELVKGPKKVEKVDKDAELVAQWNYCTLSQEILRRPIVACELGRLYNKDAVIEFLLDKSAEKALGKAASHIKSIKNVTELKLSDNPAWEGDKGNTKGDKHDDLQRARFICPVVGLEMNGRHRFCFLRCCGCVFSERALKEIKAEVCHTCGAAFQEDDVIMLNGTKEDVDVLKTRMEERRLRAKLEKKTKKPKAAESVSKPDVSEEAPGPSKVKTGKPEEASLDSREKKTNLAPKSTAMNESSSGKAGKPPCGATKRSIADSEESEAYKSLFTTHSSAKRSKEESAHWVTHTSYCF
inactive: [1] -0.134 | [2] 0.012 | [3] 0.124 | [4] -0.081 | [5] -0.023 | [6] -0.062 | [7] 0.133 | [8] 0.133 | [9] -0.189 | [10] 0.028 | [11] -0.069

RPS6KA3 (UniProt P51812)
Sequence of UniProt P51812 (P51812 whole entry, looked up): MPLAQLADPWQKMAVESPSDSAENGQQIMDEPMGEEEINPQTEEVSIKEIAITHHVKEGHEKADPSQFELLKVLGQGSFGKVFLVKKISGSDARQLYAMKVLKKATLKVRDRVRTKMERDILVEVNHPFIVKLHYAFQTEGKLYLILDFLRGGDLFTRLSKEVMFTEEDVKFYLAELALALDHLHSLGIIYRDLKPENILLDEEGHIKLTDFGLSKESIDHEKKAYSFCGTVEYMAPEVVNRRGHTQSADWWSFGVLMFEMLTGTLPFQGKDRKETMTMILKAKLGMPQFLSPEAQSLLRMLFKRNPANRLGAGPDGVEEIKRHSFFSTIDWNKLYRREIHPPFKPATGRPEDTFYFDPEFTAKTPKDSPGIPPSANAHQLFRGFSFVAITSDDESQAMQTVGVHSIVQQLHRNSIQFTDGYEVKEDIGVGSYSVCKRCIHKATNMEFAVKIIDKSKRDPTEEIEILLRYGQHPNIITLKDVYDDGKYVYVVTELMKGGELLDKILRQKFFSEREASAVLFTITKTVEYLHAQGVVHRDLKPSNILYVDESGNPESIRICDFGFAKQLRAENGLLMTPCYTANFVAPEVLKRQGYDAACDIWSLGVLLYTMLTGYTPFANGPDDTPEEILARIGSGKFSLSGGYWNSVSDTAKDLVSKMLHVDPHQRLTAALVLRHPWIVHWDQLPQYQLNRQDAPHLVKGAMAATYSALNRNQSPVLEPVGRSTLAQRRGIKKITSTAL
inactive: [1] -0.076 | [2] -0.177 | [3] -0.203 | [4] -0.029 | [5] 0.044 | [6] 0.048 | [7] 0.079 | [8] -0.038 | [9] -0.046 | [10] -0.241 | [11] 0.037

RGS10 (UniProt O43665)
Sequence of UniProt O43665 (O43665 whole entry, looked up): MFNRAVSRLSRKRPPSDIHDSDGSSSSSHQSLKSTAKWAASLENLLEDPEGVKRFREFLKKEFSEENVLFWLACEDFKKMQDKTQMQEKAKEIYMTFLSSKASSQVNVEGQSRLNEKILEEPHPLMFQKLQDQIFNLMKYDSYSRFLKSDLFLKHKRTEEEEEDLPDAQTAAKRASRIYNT
inactive: [1] 0.077 | [2] 0.068 | [3] -0.037 | [4] 0.11 | [5] 0.038 | [6] 0.054 | [7] 0.087 | [8] 0.01 | [9] -0.057 | [10] 0.033 | [11] -0.006

RUFY1 (UniProt Q96T51)
Sequence of UniProt Q96T51 (Q96T51 whole entry, looked up): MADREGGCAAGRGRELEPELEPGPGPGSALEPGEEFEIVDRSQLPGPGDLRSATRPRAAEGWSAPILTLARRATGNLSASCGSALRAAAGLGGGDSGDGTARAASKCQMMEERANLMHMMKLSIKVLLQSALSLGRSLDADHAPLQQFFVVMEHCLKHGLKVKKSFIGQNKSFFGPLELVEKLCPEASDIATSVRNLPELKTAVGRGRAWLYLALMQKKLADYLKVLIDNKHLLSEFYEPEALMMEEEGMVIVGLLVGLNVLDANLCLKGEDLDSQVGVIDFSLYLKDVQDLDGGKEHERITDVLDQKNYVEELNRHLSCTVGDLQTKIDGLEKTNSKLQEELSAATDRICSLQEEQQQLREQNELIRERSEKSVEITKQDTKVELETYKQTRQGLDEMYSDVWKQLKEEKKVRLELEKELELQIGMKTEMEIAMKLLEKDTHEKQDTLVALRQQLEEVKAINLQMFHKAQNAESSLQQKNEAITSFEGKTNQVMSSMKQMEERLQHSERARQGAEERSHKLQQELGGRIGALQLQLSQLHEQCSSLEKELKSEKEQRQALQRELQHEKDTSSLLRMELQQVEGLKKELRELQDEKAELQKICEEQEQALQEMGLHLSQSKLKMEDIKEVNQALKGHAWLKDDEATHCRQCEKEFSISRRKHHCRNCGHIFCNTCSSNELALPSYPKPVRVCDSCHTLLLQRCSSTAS
inactive: [1] 0.06 | [2] -0.057 | [3] -0.086 | [4] -0.101 | [5] 0.05 | [6] 0.031 | [7] 0.032 | [8] 0.11 | [9] 0.038 | [10] -0.037 | [11] 0.042

RHEB (UniProt Q15382)
inactive: [1] -0.042 | [2] -0.014 | [3] -0.058 | [4] -0.029 | [5] -0.012 | [6] 0.002 | [7] 0.022 | [8] -0.033 | [9] -0.038 | [10] -0.025 | [11] -0.073

RAC1 (UniProt P63000)
inactive: [1] 0.093 | [2] 0.043 | [3] 0.018 | [4] 0.051 | [5] 0.047 | [6] 0.084 | [7] -0.087 | [8] -0.078 | [9] 0.065 | [10] 0.146 | [11] 0.026

SCO2 (UniProt O43819)
active: [1] -0.598
inactive: [2] -0.078 | [3] 0.015 | [4] 0.006 | [5] -0.266 | [6] 0.011 | [7] -0.001 | [8] -0.078 | [9] -0.092 | [10] 0.118 | [11] -0.118

RNPS1 (UniProt Q15287)
inactive: [1] -0.019 | [2] -0.39 | [3] 0.097 | [4] 0.031 | [5] -0.06 | [6] 0.024 | [7] 0.038 | [8] -0.111 | [9] -0.018 | [10] -0.146 | [11] 0.064

SAMSN1 isoform 3 (UniProt Q9NSI8)
inactive: [1] -0.06 | [2] -0.067 | [3] -0.067 | [4] -0.028 | [5] 0.099 | [6] 0.009 | [7] 0.06 | [8] 0.063 | [9] -0.073 | [10] -0.025 | [11] -0.058

RPS25 (UniProt P62851)
inactive: [1] -0.043 | [2] 0.071 | [3] 0.192 | [4] 0.053 | [5] -0.072 | [6] 0.032 | [7] -0.066 | [8] -0.061 | [9] 0.107 | [10] -0.052 | [11] 0.075

RB1CC1 (UniProt Q8TDY2)
Sequence of UniProt Q8TDY2 (Q8TDY2 whole entry, looked up): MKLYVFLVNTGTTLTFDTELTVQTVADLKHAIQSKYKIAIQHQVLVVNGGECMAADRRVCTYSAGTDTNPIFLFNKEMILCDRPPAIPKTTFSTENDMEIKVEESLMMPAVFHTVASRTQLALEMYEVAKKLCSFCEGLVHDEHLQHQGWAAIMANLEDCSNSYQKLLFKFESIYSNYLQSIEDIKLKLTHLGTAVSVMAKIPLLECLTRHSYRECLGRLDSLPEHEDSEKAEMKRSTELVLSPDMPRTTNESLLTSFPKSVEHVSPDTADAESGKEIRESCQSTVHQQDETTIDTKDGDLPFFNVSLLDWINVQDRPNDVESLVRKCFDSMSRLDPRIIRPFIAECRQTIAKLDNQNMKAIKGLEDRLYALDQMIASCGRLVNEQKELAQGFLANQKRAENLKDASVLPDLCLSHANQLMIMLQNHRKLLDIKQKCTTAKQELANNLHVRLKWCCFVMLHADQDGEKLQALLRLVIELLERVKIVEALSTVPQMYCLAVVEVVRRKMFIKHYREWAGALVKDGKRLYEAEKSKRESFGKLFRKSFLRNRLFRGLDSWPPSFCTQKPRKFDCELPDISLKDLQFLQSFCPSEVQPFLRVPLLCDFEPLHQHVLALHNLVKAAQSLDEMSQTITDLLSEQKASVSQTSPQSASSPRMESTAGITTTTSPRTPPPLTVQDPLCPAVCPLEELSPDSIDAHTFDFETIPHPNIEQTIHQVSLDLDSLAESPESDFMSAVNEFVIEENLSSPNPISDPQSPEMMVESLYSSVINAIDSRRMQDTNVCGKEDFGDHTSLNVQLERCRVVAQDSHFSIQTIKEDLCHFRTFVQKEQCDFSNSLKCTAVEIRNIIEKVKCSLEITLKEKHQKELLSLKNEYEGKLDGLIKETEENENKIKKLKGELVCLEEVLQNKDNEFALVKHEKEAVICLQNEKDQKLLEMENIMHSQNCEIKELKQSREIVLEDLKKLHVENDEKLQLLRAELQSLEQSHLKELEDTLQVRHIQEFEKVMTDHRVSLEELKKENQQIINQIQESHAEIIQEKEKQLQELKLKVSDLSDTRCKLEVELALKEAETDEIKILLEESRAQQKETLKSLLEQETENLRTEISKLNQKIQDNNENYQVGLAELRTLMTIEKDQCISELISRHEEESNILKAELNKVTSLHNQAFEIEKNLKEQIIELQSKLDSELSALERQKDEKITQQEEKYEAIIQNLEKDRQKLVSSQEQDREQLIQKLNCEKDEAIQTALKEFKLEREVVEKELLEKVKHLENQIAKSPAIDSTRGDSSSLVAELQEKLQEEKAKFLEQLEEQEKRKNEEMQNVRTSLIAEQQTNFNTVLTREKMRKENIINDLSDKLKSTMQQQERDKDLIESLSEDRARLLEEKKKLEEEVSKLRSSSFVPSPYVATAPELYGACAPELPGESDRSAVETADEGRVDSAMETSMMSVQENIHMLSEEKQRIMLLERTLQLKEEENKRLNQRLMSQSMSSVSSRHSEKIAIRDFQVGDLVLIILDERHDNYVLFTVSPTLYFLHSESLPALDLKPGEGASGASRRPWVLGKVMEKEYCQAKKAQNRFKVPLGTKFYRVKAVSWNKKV
inactive: [1] 0.009 | [2] 0.124 | [3] 0.126 | [4] -0.022 | [5] 0.001 | [6] 0.047 | [7] 0.114 | [8] -0.08 | [9] -0.077 | [10] 0.111 | [11] -0.041

SIDT2 isoform 2 (UniProt Q8NBJ9)
inactive: [1] 0.057 | [2] -0.01 | [3] -0.086 | [4] 0.297 | [5] -0.064 | [6] -0.107 | [7] 0.002 | [8] -0.067 | [9] 0.029 | [10] 0.108 | [11] -0.003

SFXN5 (UniProt Q8TD22)
inactive: [1] -0.043 | [2] 0.042 | [3] -0.072 | [4] -0.095 | [5] -0.068 | [6] 0.019 | [7] -0.028 | [8] -0.003 | [9] 0.012 | [10] 0.072 | [11] 0.01

RPS18 (UniProt P62269)
inactive: [1] -0.032 | [2] 0.08 | [3] 0.122 | [4] 0.049 | [5] -0.083 | [6] 0.023 | [7] -0.093 | [8] 0 | [9] 0.069 | [10] -0.145 | [11] 0.094

RABGAP1L isoform 3 (UniProt Q5R372)
inactive: [1] -0.012 | [2] -0.012 | [3] -0.05 | [4] 0.036 | [5] 0.016 | [6] 0.025 | [7] 0.06 | [8] 0.019 | [9] 0.073 | [10] -0.011 | [11] -0.021

SDCBP (UniProt O00560)
Sequence of UniProt O00560 (O00560 whole entry, looked up): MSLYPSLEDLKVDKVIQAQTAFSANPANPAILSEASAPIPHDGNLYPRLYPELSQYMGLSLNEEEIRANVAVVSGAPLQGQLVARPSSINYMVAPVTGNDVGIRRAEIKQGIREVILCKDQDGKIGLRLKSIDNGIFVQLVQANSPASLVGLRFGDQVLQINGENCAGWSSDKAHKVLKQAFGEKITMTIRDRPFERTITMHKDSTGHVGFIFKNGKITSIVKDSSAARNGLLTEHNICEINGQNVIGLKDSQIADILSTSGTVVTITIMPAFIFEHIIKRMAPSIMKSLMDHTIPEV
inactive: [1] -0.027 | [2] -0.017 | [3] -0.207 | [4] -0.189 | [5] 0.007 | [6] 0.063 | [7] -0.014 | [8] 0.073 | [9] 0.028 | [10] -0.08 | [11] 0.115

RDH11 (UniProt Q8TC12)
Sequence of UniProt Q8TC12 (Q8TC12 whole entry, looked up): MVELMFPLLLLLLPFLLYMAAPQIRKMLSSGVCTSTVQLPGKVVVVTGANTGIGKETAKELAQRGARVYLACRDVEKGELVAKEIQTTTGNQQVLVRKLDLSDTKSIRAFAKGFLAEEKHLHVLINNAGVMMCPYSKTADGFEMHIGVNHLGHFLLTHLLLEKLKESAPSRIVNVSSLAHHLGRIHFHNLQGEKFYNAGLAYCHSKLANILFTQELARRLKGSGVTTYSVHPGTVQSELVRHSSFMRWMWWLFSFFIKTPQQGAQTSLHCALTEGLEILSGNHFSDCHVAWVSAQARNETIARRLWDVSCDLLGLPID
inactive: [1] -0.118 | [2] 0.061 | [3] -0.049 | [4] -0.165 | [5] 0.055 | [6] 0.05 | [7] 0.092 | [8] 0.061 | [9] -0.087 | [10] -0.041 | [11] 0.082

SH3GL1 (UniProt Q99961)
inactive: [1] -0.049 | [2] -0.088 | [3] -0.106 | [4] -0.032 | [5] 0.143 | [6] 0.082 | [7] 0.068 | [8] 0.028 | [9] 0.006 | [10] -0.041 | [11] -0.008

RPS16 (UniProt P62249)
inactive: [1] 0.086 | [2] 0.08 | [3] 0.182 | [4] 0.043 | [5] -0.043 | [6] 0.017 | [7] -0.044 | [8] -0.097 | [9] 0.093 | [10] -0.119 | [11] 0.074

RPTOR (UniProt Q8N122)
inactive: [1] -0.026 | [2] -0.139 | [4] -0.021 | [5] 0.009 | [6] 0.007 | [7] 0.056 | [8] 0.085 | [9] -0.025 | [10] -0.008 | [11] -0.048
active: [3] -0.243

SELENOH (UniProt Q8IZQ5)
inactive: [1] 0.227 | [2] 0.194 | [3] 0.011 | [4] 0.049 | [5] 0.066 | [6] -0.007 | [7] 0.067 | [8] 0.011 | [9] 0.038 | [10] 0.053 | [11] -0.143

SERPINA7 (UniProt P05543)
Sequence of UniProt P05543 (P05543 whole entry, looked up): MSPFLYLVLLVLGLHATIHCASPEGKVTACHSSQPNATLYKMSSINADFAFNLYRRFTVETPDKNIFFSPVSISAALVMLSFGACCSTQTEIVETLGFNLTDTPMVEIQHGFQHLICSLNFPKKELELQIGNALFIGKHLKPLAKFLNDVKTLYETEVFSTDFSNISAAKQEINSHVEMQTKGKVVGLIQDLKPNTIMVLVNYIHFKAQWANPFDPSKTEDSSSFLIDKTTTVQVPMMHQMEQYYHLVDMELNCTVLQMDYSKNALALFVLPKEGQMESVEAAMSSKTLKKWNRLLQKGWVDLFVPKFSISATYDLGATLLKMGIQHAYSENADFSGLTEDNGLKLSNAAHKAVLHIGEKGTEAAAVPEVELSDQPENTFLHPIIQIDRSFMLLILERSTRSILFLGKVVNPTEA
inactive: [1] -0.062 | [2] 0.132 | [3] 0.234 | [4] -0.075 | [5] -0.084 | [6] -0.164 | [7] -0.011 | [8] 0.091 | [9] 0.089 | [10] 0.367 | [11] 0.273
